Assay results published in PubChem BioAssay (NCATS).
Records with an inconclusive call do not appear. Where a call stands in place of a potency, no number is given. Active and inactive are the calls of the source. Calls come from the whole dose curve.

Assay: Primary qHTS for Vero E6 cytotoxicity: counterscreen for inhibitors of SARS-S pseudo-typed particle cell entry (AID 1479150)
Conditions: cell viability; series mostly up to 57.1 µM

Row | Structure (SMILES) | Potency
1 | CO[C@@]12[C@H](COC(N)=O)C3=C(C(=O)C(C)=C(N)C3=O)N1C[C@@H]1N[C@@H]12 | inactive
2 | CCCC(=O)Nc1ccc(OCC(O)CNC(C)C)c(C(C)=O)c1 (configuration not stated) | inactive
3 | C[C@]12CC[C@@H]3c4ccc(O)cc4C[C@@H](CCCCCCCCCS(=O)CCCC(F)(F)C(F)(F)F)[C@H]3[C@@H]1CC[C@@H]2O (some centres not stated) | inactive
4 | Nc1ccc(O)c(C(=O)O)c1 | inactive
5 | CN1CCN(C2=Nc3ccccc3Oc3ccc(Cl)cc32)CC1 | inactive
6 | COC(=O)C1=C(C)NC(C)=C(C(=O)OCCN(C)Cc2ccccc2)C1c1cccc([N+](=O)[O-])c1 (configuration not stated) | inactive
7 | NC(=O)N1c2ccccc2CC(=O)c2ccccc21 | inactive
8 | O=C1Nc2ccc(Cl)cc2[C@@](C#CC2CC2)(C(F)(F)F)O1 | inactive
9 | OCCN(CCO)c1nc(N2CCCCC2)c2nc(N(CCO)CCO)nc(N3CCCCC3)c2n1 | inactive
10 | Cc1cc2c(s1)Nc1ccccc1N=C2N1CCN(C)CC1 | inactive
11 | COc1nc(N)nc2c1ncn2[C@@H]1O[C@H](CO)[C@@H](O)[C@@H]1O | inactive
12 | Cc1nc2n(c(=O)c1CCN1CCC(c3noc4cc(F)ccc34)CC1)CCCC2 | inactive
13 | CCCCc1oc2ccccc2c1C(=O)c1cc(I)c(OCCN(CC)CC)c(I)c1 | inactive
14 | Fc1ccc([C@@H]2CCNC[C@H]2COc2ccc3c(c2)OCO3)cc1 | inactive
15 | CC/C(=C(\c1ccccc1)c1ccc(OCCN(C)C)cc1)c1ccccc1 | inactive
16 | CC(=O)CCCCn1c(=O)c2c(ncn2C)n(C)c1=O | inactive
17 | Oc1cc(Cl)ccc1Oc1ccc(Cl)cc1Cl | inactive
